Measured values reported in the supplement of paper PMC8728848.
Only a selection was taken, and the strongest signals are over-represented in it overall.

Assays:
Test in all cases: glycan array binding signal (z-score within array); higher = stronger binding
Conditions in all cases: glycan notation: IUPAC condensed, linker removed; mutation: R349A
[1] = target: Fuc(a1-2)Gal(b1-4)GlcNAc
How it was run: (§1)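 Glycan array data came from 3228 arrays in the Consortium for Functional Glycomics database, and only arrays with an available protein sequence were kept. Glycan names were put into IUPAC-condensed notation, and columns mapping to the same glycan were averaged. The binding signal is a within-array Z-score, averaged across arrays of one protein sequence run at different concentrations or buffers and across linkers. A negative Z-score can be read as non-binding.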

[2] = target: Fuc(a1-2)Gal(b1-4)GlcNAc(b1-3)Gal(b1-4)GlcNAc
How it was run: as §1

[3] = target: Fuc(a1-2)[GalNAc(b1-3)]Gal
How it was run: as §1

[4] = target: Fuc(a1-3)[Gal(b1-4)]GlcNAc(b1-3)Gal(b1-3)[Fuc(a1-4)]GlcNAc
How it was run: as §1

[5] = target: Gal(b1-3)GalNAc
How it was run: as §1

[6] = target: Gal(b1-3)GalNAc(b1-4)[Neu5Ac(a2-3)]Gal(b1-4)Glc
How it was run: as §1

[7] = target: Gal(b1-3)[Fuc(a1-4)]GlcNAc(b1-3)Gal(b1-4)GlcNAc
How it was run: as §1

[8] = target: Gal(b1-4)GlcNAc(b1-3)[GlcNAc(b1-6)]Gal(b1-4)GlcNAc
How it was run: as §1

[9] = target: Gal3S(b1-4)Glc
How it was run: as §1

[10] = target: Gal3S6S(b1-4)GlcNAc
How it was run: as §1

[11] = target: Gal3S6S(b1-4)GlcNAc6S
How it was run: as §1

[12] = target: Gal6S(b1-4)Glc6S
How it was run: as §1

[13] = target: GlcNAc(b1-2)Man(a1-3)[GlcNAc(b1-2)Man(a1-6)]Man(b1-4)GlcNAc(b1-4)GlcNAc
How it was run: as §1

[14] = target: GlcNAc(b1-3)Gal
How it was run: as §1

[15] = target: GlcNAc(b1-4)GlcNAc(b1-4)GlcNAc
How it was run: as §1

[16] = target: GlcNAc(b1-4)GlcNAc(b1-4)GlcNAc(b1-4)GlcNAc(b1-4)GlcNAc
How it was run: as §1

[17] = target: GlcNAc(b1-4)[GlcNAc(b1-6)]GalNAc
How it was run: as §1

[18] = target: Man(a1-2)Man(a1-2)Man(a1-6)[Man(a1-3)]Man
How it was run: as §1

[19] = target: Man(a1-2)Man(a1-3)Man
How it was run: as §1

[20] = target: Man(a1-2)Man(a1-3)[Man(a1-2)Man(a1-6)]Man(a1-6)[Man(a1-2)Man(a1-2)Man(a1-3)]Man
How it was run: as §1

[21] = target: Man(a1-3)[Man(a1-6)]Man(a1-6)[Man(a1-2)Man(a1-3)]Man(b1-4)GlcNAc(b1-4)GlcNAc
How it was run: as §1

[22] = target: Neu5Ac(a2-3)Gal(b1-4)GlcNAc(b1-2)Man(a1-3)[GlcNAc(b1-2)Man(b1-4)GlcNAc(b1-2)Man(a1-6)]Man(b1-4)GlcNAc(b1-4)GlcNAc
How it was run: as §1

[23] = target: Neu5Ac(a2-3)Gal(b1-4)[Fuc(a1-3)]GlcNAc(b1-3)Gal(b1-4)[Fuc(a1-3)]GlcNAc(b1-3)Gal(b1-4)[Fuc(a1-3)]GlcNAc
How it was run: as §1

[24] = target: Neu5Ac(a2-6)GalNAc
How it was run: as §1

[25] = target: Neu5Ac(a2-8)Neu5Ac(a2-8)Neu5Ac(a2-3)[GalNAc(b1-4)]Gal(b1-4)Glc
How it was run: as §1

B1: Surfactant Protein D (Human); Neck + Carbohydrate Recognition Domain (NCRD) (Homo sapiens) (protein)
chain: MLLFLLSALVLLTQPLGYLEAEMKTYSHRTMPSACTLVMCSSVESGLPGRDRDGREGPRGEKGDPGLPGAAGQAGMPGQAGPVGPKGDNGSVGEPGPKGDTGPSGPPGPPGVPGPAGREGALGKQGNIGPQGKPGPKGEAGPKGEVGAPGMQGSAGARGLAGPKGERGVPGERGVPGNTGAAGSAGAMGPQGSPGARGPPGLKGDKGIPGDKGAKGESGLPDVASLRQQVEALQGQVQHLQAAFSQYKKVELFPNGQSVGEKIFKTAQFVKPFTEAQLLCTQAGGQLASPRSAAENAALQQLVVAKNEAAFLSMTDSKTEGKFTYPTGESLVYSNWAPGEPNDDGGSEDCVEIFTNGKWNDRACGEKALVVCEF
glycan array binding signal (z-score) [1]: -0.584 | glycan array binding signal (z-score) [2]: -0.301 | glycan array binding signal (z-score) [3]: -0.782 | glycan array binding signal (z-score) [4]: -0.667 | glycan array binding signal (z-score) [5]: -0.459 | glycan array binding signal (z-score) [6]: 0.216 | glycan array binding signal (z-score) [7]: 0.257 | glycan array binding signal (z-score) [8]: -0.419 | glycan array binding signal (z-score) [9]: 0.892 | glycan array binding signal (z-score) [10]: 2.25 | glycan array binding signal (z-score) [11]: 3.32 | glycan array binding signal (z-score) [12]: 3.96 | glycan array binding signal (z-score) [13]: -0.653 | glycan array binding signal (z-score) [14]: -0.71 | glycan array binding signal (z-score) [15]: 3.19 | glycan array binding signal (z-score) [16]: 0.258 | glycan array binding signal (z-score) [17]: -0.577 | glycan array binding signal (z-score) [18]: -0.532 | glycan array binding signal (z-score) [19]: 0.578 | glycan array binding signal (z-score) [20]: 4.48 | glycan array binding signal (z-score) [21]: 7.39 | glycan array binding signal (z-score) [22]: 0.008 | glycan array binding signal (z-score) [23]: -0.593 | glycan array binding signal (z-score) [24]: 0.373 | glycan array binding signal (z-score) [25]: -0.579
